Rab9 prom act = activators of Rab9 promoter | Huh7 Rab9 promoter-luciferase reporter, luminescence, 24 h | Potency, µM (titrated, usually from 9.22 µM), without a hit: at the highest dose activation, negative = inhibition, usual class: activators | 320,000 compounds, 2.8% hits | AID 485297; note: % of control where 0% means no effect; nearly all actives have a fitted effect of over 60% in size
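Huh7 reporter line, Rab9 promoter upstream of luciferase. Compound exposure 24 h at 37 °C in reduced-serum medium with 10% FBS. Read-out: luminescence.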
NPC1 prom act = NPC1 promoter activation. Huh7 NPC1 promoter luciferase reporter, 24 h. Potency, µM (series often up to 9.22 µM), without a hit: at the top dose activation, usual class: activators. 320,000 compounds, 2.4% hits. AID 485313; note: % of control where 0% means no effect; nearly all actives have a fitted effect of over 60% in size
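NPC1 promoter–luciferase Huh7 cells; 24 h compound; luminescence.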
ELG1 genotoxic = induces genotoxicity in HEK293T cells with luciferase-tagged ELG1; HEK293T ELG1-luciferase reporter, luminescence, 16 h; Potency, µM (titrated, usually from 46 µM), without a hit: at the highest dose activity change, positive = activation, usual class: activators; 330,000 compounds, 1.3% hits; AID 504466; note: % of control where 0% means no effect; nearly all actives have a fitted effect of over 60% in size
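Reporter readout depends on ELG1 protein level, which increases with genetic stress. After 16 hr compound exposure at 37 °C, luciferase activity was quantified using ONE-Glo.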
Luc counter = Kinase-Glo luciferase inhibition (counter-screen). Kinase-Glo luciferase, ATP luminescence, 8 min. Potency, µM (series often up to 38.3 µM), without a hit: at the highest dose activity change, negative = inhibition, most hits filed as inhibitors. 200,000 compounds, 0.28% hits; note: % is set by controls: 0 for no effect and ±100 for the full control effect; nearly all actives have a fitted effect of over 60% in size
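Compound is pinned into ATP-containing buffer (10 uM ATP, imidazole pH 7.2, 7 mM MgCl2). Kinase-Glo luciferase reagent is then added. Light output is recorded following an 8-min room-temperature incubation.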
FLuc counter = firefly luciferase modulation, counter-screen for miR-21 project; P08659; purified FLuc, Km substrates, luminescence inhibition; Potency, µM (highest dose often 57.5 µM), for inactives: at the top dose activity change, negative = inhibition, most hits filed as inhibitors; 360,000 compounds, 6.9% hits; AID 588342;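 note: plate controls were vehicle for no effect and reference inhibitor for full effect; nearly all actives have a fitted effect of over 55% in size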
Target sequence (P08659 whole entry, looked up): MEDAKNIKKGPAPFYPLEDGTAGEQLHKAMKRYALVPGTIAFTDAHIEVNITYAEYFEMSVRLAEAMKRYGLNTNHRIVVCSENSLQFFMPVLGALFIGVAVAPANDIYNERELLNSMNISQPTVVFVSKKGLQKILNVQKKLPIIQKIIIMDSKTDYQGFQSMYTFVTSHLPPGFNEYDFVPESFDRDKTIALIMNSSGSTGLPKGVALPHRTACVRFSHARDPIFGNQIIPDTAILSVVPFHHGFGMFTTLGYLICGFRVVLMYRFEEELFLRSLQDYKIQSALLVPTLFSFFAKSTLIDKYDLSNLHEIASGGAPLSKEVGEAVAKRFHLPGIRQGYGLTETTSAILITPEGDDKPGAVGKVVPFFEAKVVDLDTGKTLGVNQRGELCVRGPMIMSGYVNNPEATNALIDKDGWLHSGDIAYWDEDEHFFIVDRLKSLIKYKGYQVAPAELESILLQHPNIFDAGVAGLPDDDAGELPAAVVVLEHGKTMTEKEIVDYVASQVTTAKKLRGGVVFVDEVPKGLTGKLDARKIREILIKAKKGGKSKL
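Purified P. pyralis luciferase (10nM final) with 10uM D-luciferin and 10uM ATP (Km levels) in 50mM Tris acetate pH 7.5, 10mM Mg acetate, 0.01% Tween-20, 0.05% BSA; qHTS 6-point titration, ~60 µM downward; luminescence read.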
SMN2 splice enh = enhancers of SMN2 splice variant expression | HEK293 SMN2-luciferase splicing reporter, luminescence, 30-36 h | Potency, µM (highest dose often 46.1 µM), without a hit: at the highest dose activity change, positive = activation, most hits filed as activators | 210,000 compounds, 2.8% hits | AID 1458; note: % of control where 0% means no effect; nearly all actives have a fitted effect of over 55% in size
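HEK293 cells carry an SMN2 minigene-luciferase reporter in which exon 7 inclusion puts luciferase in frame. Cells were seeded at 2000 cells/well, attached for 10-12 hours, then exposed to compounds for 30-36 hours at 37C before ONE-Glo luminescence.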
* hit, by the source's call; u = inconclusive; x = no result given; [ ] = another dose, or the depositor's remark. Compounds with a hit are over-represented: about 7.5% of the library has one in this group of screens. Calls come from the whole dose curve; as a rule, active = well fitted curve in the direction sought with a large enough effect; inconclusive = small, poorly fitted or top-dose-only effect, or another doubt; inactive = no such curve, though single readings can be large; an effect the other way counts as inactive or inconclusive. Potency is the fitted concentration of half-maximal effect.

SMILES	Rab9 prom act	NPC1 prom act	ELG1 genotoxic	Luc counter	FLuc counter	SMN2 splice enh
Cc1cc(NC(=O)c2cc(F)c(F)cc2Cl)no1	3%	-1%	3%	-2%	-16%	1%
CCOC(=O)c1c(NC(=O)/C=C/c2ccc(C)cc2)sc2c1CCCC2	x	x	x	x	-1%	-7%
COc1cccc(/C=C/C(=O)Oc2ccc(C(=O)c3ccc(F)cc3)cc2)c1	-4%	-2%	2%	0%	-10%	10%
COC(=O)c1cc(Cl)c(NC(=O)/C=C/c2ccc(OC)cc2)cc1OC	3%	-8%	8%	-1%	4%	4%
CCc1ccc(NC(=O)Cn2c(=O)n(Cc3nc(C)no3)c(=O)c3cc4c(cc32)OCO4)cc1	x	x	x	x	7%	x
Cc1ccc(NC(=O)Cn2c(=O)n(Cc3ccc4c(c3)OCO4)c(=O)c3ccc(C(=O)NC4CCCCC4)cc32)cc1	x	x	x	x	1%	11%
S=c1[nH]nc(-c2ccccc2)n1/N=C/c1ccc(-c2ccccc2Cl)o1	-3%	-5%	-8%	1%	-6%	u
Cc1ccc2c(COC(=O)C3=COCCO3)cc(=O)oc2c1	0.79µM*	3.2µM*	1.8µM*	-5%	0.85µM*	u
C/C(=N\NC(=O)c1cccc(S(=O)(=O)N2CCCC2)c1)c1cccs1	u	16%	3%	0%	u	27%
Cc1ccccc1NC(=O)c1ccc2[nH]c(C)c(C)c2c1	x	x	x	x	21µM*	x
CCOP(=O)(OCC)/C(=N/OC(=O)c1ccc(Cl)cc1Cl)C(N)=O	-4%	-11%	1%	x	-18%	x
CCOc1ccc(S(=O)(=O)NCCc2csc3nc(-c4ccc(F)cc4)nn23)cc1	x	x	x	x	7%	x
Cc1ccc(C(=O)Nc2cccc(O)c2)cc1S(=O)(=O)N1CCCCCC1	u	29%	6%	x	15µM*	-5%
CCCNC(=O)CCC(=O)N1Cc2cccc(OC)c2Oc2ncccc21	x	x	x	x	3%	x
O=C1CC2C(CC(OC(=O)c3ccc(-c4ccccc4)cc3)C2CO)O1 (stereo unspecified)	u	16%	u	-5%	12µM*	u
CC(C)(C)c1ccc(C(=O)N/N=C/c2cccc(Cl)c2)cc1	u	u	-6%	-4%	4.8µM*	1%
COc1ccccc1C1OC(=O)CC1C(=O)OC[C@@H]1CCCN2CCCCC12 (stereo partly specified)	x	x	x	-1%	x	-4%
O=C(CSc1nc2ccsc2c(=O)n1Cc1ccccc1Cl)NCc1ccc(Cl)cc1	x	x	x	x	0%	x
COc1ccccc1/C=N/NC(=O)c1cc2c(OC)c(OC)ccc2[nH]1	-2%	-9%	1%	x	13µM*	x
Cc1scc(C(=O)N/N=C/c2ccc(Cl)s2)c1C	2.2µM*	3.5µM*	u	-5%	3µM*	18µM*
NNc1nncc2ccccc12	2.3µM*	2.6µM*	x	-9%	x	13µM*
Nc1[nH]n2c(=O)cc(-c3ccccc3)nc2c1N=Nc1ccc(S(N)(=O)=O)cc1	-15%	-3%	0%	-4%	9.5µM*	x
CCCCCOc1ccc(CN2CCOCC2)cc1Cl	3.5µM*	3.2µM*	14µM*	-3%	6.7µM*	u
O=C(Nc1ccc2c(c1)CCCN2C(=O)c1ccccc1)c1ccccc1Br	-1%	-4%	-9%	x	u	x
Cc1ccc(Nc2ncnc(-n3cccc3)n2)cc1Cl	3.2µM*	u	u	x	2.7µM*	x
SMILES	Rab9 prom act	NPC1 prom act	ELG1 genotoxic	Luc counter	FLuc counter	SMN2 splice enh
COc1cc(N=c2ssnc2Cl)cc(OC)c1OC	1%	-4%	-8%	1%	15µM*	-4%
O=C(NCCc1ccc(Cl)cc1)c1ccc2c(c1)OCCO2	0.32µM*	0.4µM*	2.3µM*	x	1.2µM*	x
Cc1ccc(NC(=O)c2sc3nc4c(cc3c2N)CN(Cc2ccccc2)CC4)cc1	x	x	x	x	-2%	4%
O=C(NC(=S)Nc1ccccc1Br)c1ccco1	u	u	u	x	11µM*	x
O=c1cc(-c2ccccc2F)oc2ccccc12	2.2µM*	u	u	-6%	11µM*	13µM*
O=C(COc1ccccc1F)c1ccc(O)cc1O	7%	12%	13%	-2%	u	-5%
CCCN1C(=O)c2ccccc2CC1(C)C(=O)NC1CCCCC1 (stereo unspecified)	x	x	x	x	-2%	-1%
O=[N+]([O-])c1ccccc1OCCCOc1cccc2cccnc12	u	u	u	x	6.7µM*	x
Cc1ccc(/C=N/NC(=O)c2ccco2)s1	3.2µM*	3.2µM*	u	-12%	15µM*	u
O=C(Nc1nc2ccsc2c(=O)s1)c1ccc(Cl)cc1	0.1µM*	0.25µM*	u	x	0.21µM*	x
CS(=O)(=O)Nc1ccc(C(=O)Nc2ccc3c(c2)OCCO3)cc1	u	u	u	6%	19µM*	u
CCCN(CCC)CCCNC(=O)C1CCC(CNS(=O)(=O)c2ccc(NC(C)=O)cc2)CC1 (stereo unspecified)	x	x	x	x	0%	x
COc1ccccc1NC(=O)CSc1nnc(-c2ccc(C)cc2)o1	1.3µM*	1.6µM*	u	-2%	-11%	2.5µM*
Cc1ccc(NC(=O)c2ccc(OC(=O)COc3cccc(Cl)c3)cc2)cc1	2.8µM*	2.8µM*	u	3%	u	25µM*
CCC[C@H]1C[C@H](C(=O)N[C@@H]([C@H]2O[C@@H](SC)[C@@H](O)[C@@H](O)[C@@H]2O)[C@H](C)Cl)N(C)C1	x	x	x	0%[17.1 µM]	x	18%[20.6 µM]
CC(C)(C)C1CCc2c(sc3nc(-c4cc5cc(Cl)ccc5oc4=O)[nH]c(=O)c23)C1 (stereo unspecified)	x	x	x	x	-14%	x
CN(C)c1ccc(C(=C2C=CC(=[N+](C)C)C=C2)c2ccc(N(C)C)cc2)cc1	x	x	x	5µM*	x	-54%
Oc1ccc2ccccc2c1SSc1c(O)ccc2ccccc12	1%[46.1 µM]	5%[46.1 µM]	x	x	x	x
Cc1ccc(C)c(CSc2nc(-c3ccccc3F)nc3c2Cc2c(CO)cnc(C)c2O3)c1	x	x	x	x	-1%	x
O=C(c1ccc(Cl)s1)N1CCc2ccccc21	2.5µM*	u	6.5µM*	-26%	3.8µM*	22µM*
O=C(NCC1CCCO1)c1ccc(COc2ccccc2Br)cc1 (stereo unspecified)	-6%	1%	2%	-1%	24µM*	-10%
O=C(Nc1cc(S(=O)(=O)N2CCOCC2)ccc1N1CCOCC1)c1cc2c(s1)CCC2	-9%	-2%	-5%	x	-1%	x
c1ccc(Cc2nc3ccccc3o2)cc1	7%	1%	15%	-9%	19µM*	-3%
Cc1cccc(Nc2cc(C)c3c(O)cccc3n2)c1C	14%	14%	0%	-2%	17µM*	-4%

Screening data (PubChem)
